Reference: PubChem BioAssay (NCI)
This is part of a sample that, as a whole, favours compounds with a hit. Of some 83,000 tested, about 20% had one in any assay.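 The endpoint reported here, percent growth, reads 100 for growth as untreated, 0 for no net growth and -100 for all cells dead.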 Calls of active or inactive are those of the source. Rule for the calls: active = growth percent below 10; inactive = the rest.

How the values were obtained:
Test in all cases: NCI-60 one-dose screen, 48 h (100 = growth as untreated, 0 = no growth, -100 = all killed)
Conditions in all cases: 10 µM unless noted
NCI-H23 lung = tested on: NCI-H23 lung
NCI-H226 lung = tested on: NCI-H226 lung
NCI-H322M lung = tested on: NCI-H322M lung
HOP-62 NSCLC = tested on: HOP-62 NSCLC
NCI-H460 lung = tested on: NCI-H460 lung
HOP-92 NSCLC = tested on: HOP-92 NSCLC
NCI-H522 lung = tested on: NCI-H522 lung
A549/ATCC NSCLC = tested on: A549/ATCC NSCLC
786-0 renal = tested on: 786-0 renal
DU-145 prostate = tested on: DU-145 prostate
K-562 leukemia = tested on: K-562 leukemia
MALME-3M melanoma = tested on: MALME-3M melanoma
MDA-MB-231 breast = tested on: MDA-MB-231 breast
RXF 393 renal = tested on: RXF 393 renal
SF-268 CNS = tested on: SF-268 CNS
SF-539 CNS = tested on: SF-539 CNS
UACC-257 melanoma = tested on: UACC-257 melanoma
M14 melanoma = tested on: M14 melanoma
SF-295 CNS = tested on: SF-295 CNS

Measured: growth

C=C(C)C1CCC(=C)C2CCC3(C)OC12/C=C(/COC(C)=O)CCC3O (stereo not given)
inactive: NCI-H23 lung 111% | NCI-H226 lung 102% | NCI-H322M lung 97.9% | HOP-62 NSCLC 103% | NCI-H460 lung 104% | HOP-92 NSCLC 60.6% | NCI-H522 lung 93.3% | A549/ATCC NSCLC 74.2% | 786-0 renal 106% | DU-145 prostate 100% | K-562 leukemia 88.6% | MALME-3M melanoma 137% | MDA-MB-231 breast 105% | RXF 393 renal 98.4% | SF-268 CNS 105% | SF-539 CNS 104% | UACC-257 melanoma 37.9% | M14 melanoma 109%

COc1cc(C2CC(=O)Nc3n[nH]c(-c4ccccc4)c32)cc(OC)c1OC (stereo not given)
inactive: NCI-H23 lung 81.6% | NCI-H226 lung 91.8% | NCI-H322M lung 94.1% | HOP-62 NSCLC 58% | NCI-H460 lung 67.5% | HOP-92 NSCLC 77.4% | NCI-H522 lung 30.1% | A549/ATCC NSCLC 46% | 786-0 renal 75.3% | DU-145 prostate 102% | K-562 leukemia 24.6% | MALME-3M melanoma 68.5% | MDA-MB-231 breast 63.9% | SF-268 CNS 90.7% | SF-295 CNS 75.5% | SF-539 CNS 81.2% | M14 melanoma 53.3%

CC/C=C/[C@@H]1C=C[C@@H]2CCC[C@H]2[C@@H]1CC[C@H](O)[C@H](C)N
inactive: NCI-H226 lung 91.5% | HOP-92 NSCLC 12% | SF-268 CNS 29.2%
active: NCI-H23 lung -63.4% | NCI-H322M lung -35.4% | HOP-62 NSCLC -89.7% | NCI-H460 lung -83.1% | NCI-H522 lung -56.9% | A549/ATCC NSCLC 3.8% | 786-0 renal -92.4% | DU-145 prostate -12.9% | K-562 leukemia -18.6% | MALME-3M melanoma -80.2% | MDA-MB-231 breast -22.5% | SF-295 CNS -71.3% | SF-539 CNS -67.6% | UACC-257 melanoma -71.5% | M14 melanoma -76.4%

Cc1c(C(N)=O)sc2nc(C)n(/N=c3\scc(-c4ccccc4)n3Cc3ccccc3)c(=O)c12
active: NCI-H460 lung 7.46% | HOP-92 NSCLC -19.1% | A549/ATCC NSCLC 0% | K-562 leukemia 8.42% | RXF 393 renal -5.46% | UACC-257 melanoma 4.85%
inactive: NCI-H23 lung 20.5% | NCI-H226 lung 30.9% | NCI-H322M lung 35.4% | HOP-62 NSCLC 24.2% | NCI-H522 lung 24.9% | 786-0 renal 50.7% | DU-145 prostate 42.2% | MALME-3M melanoma 60.5% | MDA-MB-231 breast 43% | SF-268 CNS 21.3% | SF-539 CNS 22.2% | M14 melanoma 36.4%

CCCCCCCC/C=C\CCCCCCCC(=O)Oc1cccc2cccnc12
inactive: NCI-H23 lung 105% | NCI-H226 lung 97% | NCI-H322M lung 97.6% | HOP-62 NSCLC 96.4% | NCI-H460 lung 96.1% | HOP-92 NSCLC 236% | NCI-H522 lung 71% | A549/ATCC NSCLC 101% | 786-0 renal 105% | DU-145 prostate 78.5% | K-562 leukemia 73.9% | MALME-3M melanoma 117% | MDA-MB-231 breast 106% | RXF 393 renal 47.6% | SF-268 CNS 90.8% | SF-539 CNS 102% | M14 melanoma 90.3%
active: UACC-257 melanoma 2.81%

O=C(c1ccccc1)c1ccc(Cl)c([N+](=O)[O-])c1
active: K-562 leukemia 7.38%
inactive: NCI-H23 lung 100% | NCI-H226 lung 104% | NCI-H322M lung 90.6% | HOP-62 NSCLC 124% | NCI-H460 lung 101% | HOP-92 NSCLC 99.1% | NCI-H522 lung 77% | A549/ATCC NSCLC 103% | 786-0 renal 103% | DU-145 prostate 75.4% | MDA-MB-231 breast 114% | RXF 393 renal 104% | SF-268 CNS 88.6% | SF-295 CNS 99% | SF-539 CNS 97.9% | UACC-257 melanoma 87.6% | M14 melanoma 94.6%

COC(=O)[C@]12CC[C@@H](C)[C@H](C)[C@@H]1C1=CC[C@@H]3[C@@]4(C)C(C=O)=C[C@@](C)(CO)C4=CC[C@@]3(C)[C@]1(C)CC2
inactive: NCI-H23 lung 31.7% | NCI-H226 lung 58.5% | NCI-H322M lung 61.3% | HOP-62 NSCLC 83.8% | NCI-H460 lung 17.5% | HOP-92 NSCLC 38% | NCI-H522 lung 28.1% | A549/ATCC NSCLC 29.1% | 786-0 renal 45.2% | DU-145 prostate 39.9% | K-562 leukemia 16.4% | MALME-3M melanoma 60.1% | MDA-MB-231 breast 53.2% | SF-268 CNS 48.3% | SF-295 CNS 24.9% | SF-539 CNS 29.8% | M14 melanoma 28.5%

CC(C)CCC[C@@H](C)[C@H]1CCC2C3=CCC4C(=O)C=CC(=O)C4C3CC[C@@]21C (stereo not given in full)
active: NCI-H23 lung 8.4% | NCI-H460 lung 2.88% | HOP-92 NSCLC -28.9% | NCI-H522 lung -46.1% | A549/ATCC NSCLC 8.75% | 786-0 renal -5.66% | K-562 leukemia 9.94% | RXF 393 renal -66.6% | SF-295 CNS -61.2% | SF-539 CNS -25.6% | UACC-257 melanoma -3.37%
inactive: NCI-H226 lung 42% | NCI-H322M lung 42.6% | HOP-62 NSCLC 12.1% | DU-145 prostate 26.6% | MDA-MB-231 breast 28.6% | SF-268 CNS 20.4% | M14 melanoma 17.5%

CCOC(=O)N1CCc2c(sc3c2C(=O)N[C@H](c2ccc(OC)cc2)N3)C1
inactive: NCI-H23 lung 103% | NCI-H226 lung 94.7% | NCI-H322M lung 105% | HOP-62 NSCLC 68.4% | NCI-H460 lung 104% | HOP-92 NSCLC 92.6% | NCI-H522 lung 76% | A549/ATCC NSCLC 85.4% | 786-0 renal 97.8% | DU-145 prostate 113% | MALME-3M melanoma 96.7% | MDA-MB-231 breast 104% | RXF 393 renal 113% | SF-268 CNS 101% | SF-295 CNS 97% | SF-539 CNS 100% | UACC-257 melanoma 86.6% | M14 melanoma 94.7%
